{"source": "the supplement of paper PMC11732987", "about": "“Enantioselective OTUD7B fragment discovery through chemoproteomics screening and high-throughput optimisation” (Communications Chemistry, 2025)", "test_in_all_cases": "log2 ratio of Biotin-Ahx-Ub-VS probe labelling (fragment/DMSO); higher = less target engagement (more negative = stronger competition), active = hit call of the paper (q ≤ 0.05, log2 ratio ≤ -1)", "conditions_in_all_cases": "compound concentration: 200 uM; treatment time: 3 h", "key": {"USP42": {"target": "T1, USP42 (UniProt Q9H9J4)", "T1 sequence (whole entry)": "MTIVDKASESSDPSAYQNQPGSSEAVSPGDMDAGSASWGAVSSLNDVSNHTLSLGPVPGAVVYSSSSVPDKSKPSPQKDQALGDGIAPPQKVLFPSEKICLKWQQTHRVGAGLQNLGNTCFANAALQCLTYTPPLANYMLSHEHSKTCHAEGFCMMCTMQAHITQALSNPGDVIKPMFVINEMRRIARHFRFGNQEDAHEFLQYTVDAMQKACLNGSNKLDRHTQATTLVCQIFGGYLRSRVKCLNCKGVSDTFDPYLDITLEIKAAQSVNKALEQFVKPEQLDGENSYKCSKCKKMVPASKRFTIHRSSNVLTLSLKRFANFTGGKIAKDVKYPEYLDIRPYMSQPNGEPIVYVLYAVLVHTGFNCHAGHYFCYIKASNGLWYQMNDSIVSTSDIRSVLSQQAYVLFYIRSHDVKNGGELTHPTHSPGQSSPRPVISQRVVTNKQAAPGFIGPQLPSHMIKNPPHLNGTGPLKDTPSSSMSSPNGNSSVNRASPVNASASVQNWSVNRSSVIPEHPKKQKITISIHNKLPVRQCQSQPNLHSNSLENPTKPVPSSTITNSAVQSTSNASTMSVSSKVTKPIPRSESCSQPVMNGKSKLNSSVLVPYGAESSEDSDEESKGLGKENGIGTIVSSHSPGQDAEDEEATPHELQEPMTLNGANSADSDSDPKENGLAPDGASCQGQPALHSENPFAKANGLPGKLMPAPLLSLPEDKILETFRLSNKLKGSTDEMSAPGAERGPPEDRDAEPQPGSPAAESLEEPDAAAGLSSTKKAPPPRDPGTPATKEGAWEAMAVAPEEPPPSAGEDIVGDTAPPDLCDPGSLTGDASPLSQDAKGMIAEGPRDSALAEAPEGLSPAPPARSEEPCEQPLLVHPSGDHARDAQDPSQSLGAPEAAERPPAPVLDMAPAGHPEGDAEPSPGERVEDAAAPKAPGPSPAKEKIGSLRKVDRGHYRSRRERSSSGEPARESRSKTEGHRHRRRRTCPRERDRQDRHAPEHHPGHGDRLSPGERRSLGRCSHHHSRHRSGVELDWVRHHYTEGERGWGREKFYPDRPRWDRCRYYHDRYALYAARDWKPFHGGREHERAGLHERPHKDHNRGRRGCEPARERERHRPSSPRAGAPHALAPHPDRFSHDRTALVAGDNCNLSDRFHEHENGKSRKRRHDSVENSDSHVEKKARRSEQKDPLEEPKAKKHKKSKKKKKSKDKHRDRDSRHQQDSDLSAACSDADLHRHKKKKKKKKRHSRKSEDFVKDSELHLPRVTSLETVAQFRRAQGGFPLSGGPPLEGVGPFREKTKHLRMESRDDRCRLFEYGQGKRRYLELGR", "outline": "(§1)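 Labelled DUBs from HEK293T lysate were NeutrAvidin-enriched, digested with LysC and trypsin, and run by diaPASEF LC-MS/MS. Before that, each 495 µg sample in Tris/CHAPS/IGEPAL buffer with protease inhibitors was treated in triplicate with fragment at 200 µM or vehicle for 3 h, then with Biotin-Ahx-Ub-VS at 0.5 µM final for 1 h. Values are average log2 ratios of fragment over vehicle by unpaired t-test, based on global-median-normalised Spectronaut label-free quantities from proteins with ≥2 unique peptides.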"}, "USP46": {"target": "USP46 (UniProt P62068)", "sequence (P62068 whole entry)": "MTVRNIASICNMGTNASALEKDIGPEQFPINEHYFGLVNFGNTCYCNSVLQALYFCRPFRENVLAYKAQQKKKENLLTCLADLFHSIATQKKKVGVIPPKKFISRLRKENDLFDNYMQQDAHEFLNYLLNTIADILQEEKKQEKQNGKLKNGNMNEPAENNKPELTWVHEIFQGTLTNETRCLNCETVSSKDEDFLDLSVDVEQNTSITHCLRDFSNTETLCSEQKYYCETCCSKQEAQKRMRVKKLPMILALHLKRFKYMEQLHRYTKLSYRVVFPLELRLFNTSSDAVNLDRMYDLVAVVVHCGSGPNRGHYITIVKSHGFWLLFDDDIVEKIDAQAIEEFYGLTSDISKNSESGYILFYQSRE", "outline": "as §1"}, "USP47": {"target": "T2, USP47 (UniProt Q96K76)", "T2 sequence (whole entry)": "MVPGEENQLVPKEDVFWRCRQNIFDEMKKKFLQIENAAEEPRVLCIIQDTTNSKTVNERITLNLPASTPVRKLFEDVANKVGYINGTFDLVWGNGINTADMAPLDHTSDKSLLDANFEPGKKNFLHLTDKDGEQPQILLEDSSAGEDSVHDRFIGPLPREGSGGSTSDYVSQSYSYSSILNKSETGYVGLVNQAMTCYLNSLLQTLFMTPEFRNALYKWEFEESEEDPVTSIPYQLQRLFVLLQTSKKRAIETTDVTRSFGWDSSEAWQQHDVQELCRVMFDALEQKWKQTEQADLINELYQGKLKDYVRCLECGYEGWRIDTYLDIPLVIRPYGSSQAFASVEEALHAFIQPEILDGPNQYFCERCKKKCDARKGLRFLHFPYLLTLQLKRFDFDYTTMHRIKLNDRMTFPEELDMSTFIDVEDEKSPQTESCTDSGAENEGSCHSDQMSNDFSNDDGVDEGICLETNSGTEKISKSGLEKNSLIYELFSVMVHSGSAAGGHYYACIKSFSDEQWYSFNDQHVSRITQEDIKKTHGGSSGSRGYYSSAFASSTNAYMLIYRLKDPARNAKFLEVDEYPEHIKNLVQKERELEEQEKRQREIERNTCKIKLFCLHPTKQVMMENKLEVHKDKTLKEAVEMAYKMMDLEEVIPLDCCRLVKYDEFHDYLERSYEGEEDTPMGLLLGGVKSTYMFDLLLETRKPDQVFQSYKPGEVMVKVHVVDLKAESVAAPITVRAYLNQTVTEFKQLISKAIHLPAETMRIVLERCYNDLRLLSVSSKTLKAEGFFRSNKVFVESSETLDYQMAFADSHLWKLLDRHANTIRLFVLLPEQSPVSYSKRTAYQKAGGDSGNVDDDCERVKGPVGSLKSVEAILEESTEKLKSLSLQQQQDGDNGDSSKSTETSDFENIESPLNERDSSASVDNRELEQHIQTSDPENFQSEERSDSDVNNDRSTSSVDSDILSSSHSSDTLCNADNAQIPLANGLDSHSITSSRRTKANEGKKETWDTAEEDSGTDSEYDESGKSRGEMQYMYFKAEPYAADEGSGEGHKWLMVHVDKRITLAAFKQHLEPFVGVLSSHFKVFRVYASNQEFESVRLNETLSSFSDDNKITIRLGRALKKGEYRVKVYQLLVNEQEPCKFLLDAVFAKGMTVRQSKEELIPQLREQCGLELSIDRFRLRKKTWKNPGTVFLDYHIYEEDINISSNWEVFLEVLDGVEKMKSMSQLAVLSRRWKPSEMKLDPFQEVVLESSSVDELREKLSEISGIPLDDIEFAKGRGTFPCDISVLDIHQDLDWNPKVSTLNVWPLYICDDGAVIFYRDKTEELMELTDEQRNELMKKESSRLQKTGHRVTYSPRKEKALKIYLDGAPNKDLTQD", "outline": "as §1"}, "USP48": {"target": "T3, USP48 (UniProt Q86UV5)", "T3 sequence (whole entry)": "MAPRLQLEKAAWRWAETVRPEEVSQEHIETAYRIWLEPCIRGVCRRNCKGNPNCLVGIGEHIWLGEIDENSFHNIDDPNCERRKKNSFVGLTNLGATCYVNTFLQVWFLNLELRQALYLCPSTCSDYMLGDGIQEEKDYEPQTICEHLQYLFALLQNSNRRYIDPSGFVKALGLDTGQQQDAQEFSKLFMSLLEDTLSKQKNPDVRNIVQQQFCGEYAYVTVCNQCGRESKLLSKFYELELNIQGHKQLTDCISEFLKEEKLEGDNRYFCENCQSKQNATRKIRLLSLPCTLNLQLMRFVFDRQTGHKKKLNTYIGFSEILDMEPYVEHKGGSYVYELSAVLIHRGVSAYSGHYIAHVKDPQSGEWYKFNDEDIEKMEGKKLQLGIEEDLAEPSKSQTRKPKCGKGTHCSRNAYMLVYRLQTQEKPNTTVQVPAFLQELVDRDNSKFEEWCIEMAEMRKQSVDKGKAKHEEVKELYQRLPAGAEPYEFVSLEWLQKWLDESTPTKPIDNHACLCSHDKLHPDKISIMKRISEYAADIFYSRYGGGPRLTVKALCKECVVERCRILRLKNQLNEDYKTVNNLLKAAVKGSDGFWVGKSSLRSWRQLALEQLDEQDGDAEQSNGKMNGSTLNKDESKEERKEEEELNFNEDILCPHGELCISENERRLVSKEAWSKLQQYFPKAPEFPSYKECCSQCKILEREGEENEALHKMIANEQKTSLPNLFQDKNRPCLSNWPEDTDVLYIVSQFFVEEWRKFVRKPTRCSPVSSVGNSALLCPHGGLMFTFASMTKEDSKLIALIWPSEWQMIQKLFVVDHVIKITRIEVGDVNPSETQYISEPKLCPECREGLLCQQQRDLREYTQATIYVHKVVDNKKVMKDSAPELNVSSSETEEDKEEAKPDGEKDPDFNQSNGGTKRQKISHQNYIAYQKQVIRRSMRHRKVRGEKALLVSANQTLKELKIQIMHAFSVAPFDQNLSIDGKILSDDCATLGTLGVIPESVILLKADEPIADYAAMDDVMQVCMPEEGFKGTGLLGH", "outline": "as §1"}, "USP5": {"target": "T4, USP5 (UniProt P45974)", "T4 sequence (whole entry)": "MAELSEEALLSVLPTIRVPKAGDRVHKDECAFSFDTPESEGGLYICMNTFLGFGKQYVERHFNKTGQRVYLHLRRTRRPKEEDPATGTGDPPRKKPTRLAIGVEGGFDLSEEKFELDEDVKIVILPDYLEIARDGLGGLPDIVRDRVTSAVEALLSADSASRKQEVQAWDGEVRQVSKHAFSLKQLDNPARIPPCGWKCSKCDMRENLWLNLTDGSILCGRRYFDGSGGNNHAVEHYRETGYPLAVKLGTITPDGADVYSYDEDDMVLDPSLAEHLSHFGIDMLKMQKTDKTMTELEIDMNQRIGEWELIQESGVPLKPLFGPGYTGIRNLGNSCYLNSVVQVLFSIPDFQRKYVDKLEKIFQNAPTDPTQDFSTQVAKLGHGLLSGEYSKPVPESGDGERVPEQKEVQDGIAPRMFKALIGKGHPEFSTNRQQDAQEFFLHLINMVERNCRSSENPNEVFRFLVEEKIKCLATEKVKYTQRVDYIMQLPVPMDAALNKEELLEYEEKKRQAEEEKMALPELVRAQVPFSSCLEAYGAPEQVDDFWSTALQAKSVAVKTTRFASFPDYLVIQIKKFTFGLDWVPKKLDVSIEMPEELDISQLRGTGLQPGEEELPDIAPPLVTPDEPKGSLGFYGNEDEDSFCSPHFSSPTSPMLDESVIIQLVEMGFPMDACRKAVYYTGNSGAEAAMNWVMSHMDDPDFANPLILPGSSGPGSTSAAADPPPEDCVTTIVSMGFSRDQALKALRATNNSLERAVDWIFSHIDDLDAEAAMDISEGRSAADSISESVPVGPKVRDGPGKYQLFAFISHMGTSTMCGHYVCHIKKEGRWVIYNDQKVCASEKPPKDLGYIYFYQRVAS", "outline": "as §1"}, "USP54": {"target": "USP54 (UniProt Q70EL1)", "sequence (Q70EL1 whole entry)": "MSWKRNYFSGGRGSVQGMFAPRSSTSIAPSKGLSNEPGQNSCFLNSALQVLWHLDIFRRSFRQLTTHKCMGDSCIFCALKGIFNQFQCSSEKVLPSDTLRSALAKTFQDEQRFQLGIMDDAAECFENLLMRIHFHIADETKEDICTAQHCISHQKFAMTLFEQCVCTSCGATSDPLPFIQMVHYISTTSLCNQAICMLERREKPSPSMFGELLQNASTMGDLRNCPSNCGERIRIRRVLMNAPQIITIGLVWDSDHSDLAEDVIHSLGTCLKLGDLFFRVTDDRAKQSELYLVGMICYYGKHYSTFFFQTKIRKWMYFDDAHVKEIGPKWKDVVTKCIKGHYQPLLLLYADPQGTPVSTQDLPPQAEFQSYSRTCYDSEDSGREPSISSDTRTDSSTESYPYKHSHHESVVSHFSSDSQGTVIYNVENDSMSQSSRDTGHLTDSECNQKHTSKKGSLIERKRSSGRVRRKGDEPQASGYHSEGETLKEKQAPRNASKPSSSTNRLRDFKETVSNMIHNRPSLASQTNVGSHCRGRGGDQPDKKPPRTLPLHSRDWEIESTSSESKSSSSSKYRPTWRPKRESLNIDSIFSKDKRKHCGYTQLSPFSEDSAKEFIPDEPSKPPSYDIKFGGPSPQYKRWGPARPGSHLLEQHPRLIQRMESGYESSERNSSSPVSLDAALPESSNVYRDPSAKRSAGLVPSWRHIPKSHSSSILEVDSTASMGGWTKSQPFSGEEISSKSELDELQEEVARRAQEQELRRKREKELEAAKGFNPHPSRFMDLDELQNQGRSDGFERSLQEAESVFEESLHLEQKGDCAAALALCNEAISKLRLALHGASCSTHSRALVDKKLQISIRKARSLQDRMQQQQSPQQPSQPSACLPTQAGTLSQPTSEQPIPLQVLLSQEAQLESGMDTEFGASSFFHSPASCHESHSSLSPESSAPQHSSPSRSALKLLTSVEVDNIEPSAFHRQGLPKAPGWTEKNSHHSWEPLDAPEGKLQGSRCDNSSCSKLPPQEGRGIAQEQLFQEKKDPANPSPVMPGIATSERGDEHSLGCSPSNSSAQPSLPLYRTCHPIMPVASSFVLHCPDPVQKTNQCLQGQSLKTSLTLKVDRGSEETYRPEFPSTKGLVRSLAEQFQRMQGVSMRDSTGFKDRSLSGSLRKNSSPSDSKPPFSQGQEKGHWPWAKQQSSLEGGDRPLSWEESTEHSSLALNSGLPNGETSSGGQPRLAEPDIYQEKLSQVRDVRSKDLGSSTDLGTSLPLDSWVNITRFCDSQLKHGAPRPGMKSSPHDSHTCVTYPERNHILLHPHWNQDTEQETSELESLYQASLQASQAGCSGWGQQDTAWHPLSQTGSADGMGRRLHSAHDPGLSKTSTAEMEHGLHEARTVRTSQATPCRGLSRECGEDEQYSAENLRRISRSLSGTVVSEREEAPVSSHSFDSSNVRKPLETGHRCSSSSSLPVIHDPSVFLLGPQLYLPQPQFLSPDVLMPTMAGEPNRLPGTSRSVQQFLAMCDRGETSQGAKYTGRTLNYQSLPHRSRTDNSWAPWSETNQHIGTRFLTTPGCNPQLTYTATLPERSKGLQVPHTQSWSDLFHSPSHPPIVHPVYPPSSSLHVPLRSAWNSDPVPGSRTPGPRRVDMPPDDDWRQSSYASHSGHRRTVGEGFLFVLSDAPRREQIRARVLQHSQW", "outline": "as §1"}, "USP7": {"target": "USP7 (UniProt Q93009)", "sequence (Q93009 whole entry, looked up)": "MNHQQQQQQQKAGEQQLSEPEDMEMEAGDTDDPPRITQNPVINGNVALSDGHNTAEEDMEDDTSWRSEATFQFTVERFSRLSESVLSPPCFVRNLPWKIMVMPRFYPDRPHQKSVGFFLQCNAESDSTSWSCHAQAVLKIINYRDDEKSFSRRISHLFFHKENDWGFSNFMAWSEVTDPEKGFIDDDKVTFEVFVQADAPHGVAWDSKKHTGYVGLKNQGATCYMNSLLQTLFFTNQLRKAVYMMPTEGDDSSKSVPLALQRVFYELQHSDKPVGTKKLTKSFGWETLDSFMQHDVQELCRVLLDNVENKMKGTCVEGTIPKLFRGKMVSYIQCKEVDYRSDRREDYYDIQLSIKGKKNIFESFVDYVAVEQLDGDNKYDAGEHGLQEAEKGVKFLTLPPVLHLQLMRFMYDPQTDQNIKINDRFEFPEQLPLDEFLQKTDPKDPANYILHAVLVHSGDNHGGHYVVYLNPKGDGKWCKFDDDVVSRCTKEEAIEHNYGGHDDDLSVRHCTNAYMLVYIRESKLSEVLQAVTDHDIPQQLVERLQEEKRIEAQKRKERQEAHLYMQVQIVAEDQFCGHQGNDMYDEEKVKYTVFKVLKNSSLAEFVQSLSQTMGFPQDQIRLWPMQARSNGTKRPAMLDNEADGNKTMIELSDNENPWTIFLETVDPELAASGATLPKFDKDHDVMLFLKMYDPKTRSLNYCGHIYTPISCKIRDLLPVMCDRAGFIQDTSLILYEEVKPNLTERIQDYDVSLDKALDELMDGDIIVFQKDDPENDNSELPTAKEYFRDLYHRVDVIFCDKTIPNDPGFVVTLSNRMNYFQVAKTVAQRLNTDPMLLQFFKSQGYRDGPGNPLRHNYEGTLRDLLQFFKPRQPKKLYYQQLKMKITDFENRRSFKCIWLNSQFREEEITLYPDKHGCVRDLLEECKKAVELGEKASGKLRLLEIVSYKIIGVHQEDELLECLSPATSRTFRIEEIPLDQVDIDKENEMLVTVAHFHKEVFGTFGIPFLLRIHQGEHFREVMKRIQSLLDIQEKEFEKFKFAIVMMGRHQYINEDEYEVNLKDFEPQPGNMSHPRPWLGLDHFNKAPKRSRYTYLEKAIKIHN", "outline": "as §1"}, "USP8": {"target": "T5, USP8 (UniProt P40818)", "T5 sequence (whole entry)": "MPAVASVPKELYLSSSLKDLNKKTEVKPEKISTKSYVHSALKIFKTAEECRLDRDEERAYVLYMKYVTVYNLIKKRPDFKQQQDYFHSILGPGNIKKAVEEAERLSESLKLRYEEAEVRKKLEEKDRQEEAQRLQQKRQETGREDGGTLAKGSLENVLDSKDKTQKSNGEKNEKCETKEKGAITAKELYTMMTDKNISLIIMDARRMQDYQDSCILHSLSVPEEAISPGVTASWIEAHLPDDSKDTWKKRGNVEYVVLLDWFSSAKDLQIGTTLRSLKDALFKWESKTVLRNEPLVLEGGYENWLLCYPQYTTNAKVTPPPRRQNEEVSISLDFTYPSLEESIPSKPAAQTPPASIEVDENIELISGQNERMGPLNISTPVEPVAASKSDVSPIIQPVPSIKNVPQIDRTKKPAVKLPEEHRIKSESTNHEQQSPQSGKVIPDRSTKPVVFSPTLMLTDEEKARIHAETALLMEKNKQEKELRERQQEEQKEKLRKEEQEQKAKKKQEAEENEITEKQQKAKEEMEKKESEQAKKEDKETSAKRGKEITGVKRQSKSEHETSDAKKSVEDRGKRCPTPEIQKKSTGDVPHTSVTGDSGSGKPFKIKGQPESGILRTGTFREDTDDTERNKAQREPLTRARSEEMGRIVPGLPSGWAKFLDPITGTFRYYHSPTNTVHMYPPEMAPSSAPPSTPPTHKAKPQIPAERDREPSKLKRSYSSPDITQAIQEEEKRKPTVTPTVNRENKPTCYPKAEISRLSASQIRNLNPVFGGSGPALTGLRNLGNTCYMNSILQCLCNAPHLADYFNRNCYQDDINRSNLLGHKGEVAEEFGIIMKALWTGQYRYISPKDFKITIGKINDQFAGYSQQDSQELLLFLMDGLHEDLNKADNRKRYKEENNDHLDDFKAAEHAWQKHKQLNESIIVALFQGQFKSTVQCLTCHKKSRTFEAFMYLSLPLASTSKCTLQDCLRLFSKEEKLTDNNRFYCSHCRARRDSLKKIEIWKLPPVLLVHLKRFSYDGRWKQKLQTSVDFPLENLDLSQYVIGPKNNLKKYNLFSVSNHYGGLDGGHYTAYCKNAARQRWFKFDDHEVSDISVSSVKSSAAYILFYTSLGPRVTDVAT", "outline": "as §1"}}, "note": "Unmarked numbers belong to inactive results.", "data": [{"smiles": "O=C(CCl)N1c2ccccc2NC(=O)C12CCCC2", "values": [{"measurement": "log2 ratio of Biotin-Ahx-Ub-VS probe labelling", "setting": "USP42", "result": 0.622}, {"measurement": "log2 ratio of Biotin-Ahx-Ub-VS probe labelling", "setting": "USP46", "result": -0.278}, {"measurement": "log2 ratio of Biotin-Ahx-Ub-VS probe labelling", "setting": "USP47", "result": 0.0188}, {"measurement": "log2 ratio of Biotin-Ahx-Ub-VS probe labelling", "setting": "USP48", "result": "-1.04 (active)"}, {"measurement": "log2 ratio of Biotin-Ahx-Ub-VS probe labelling", "setting": "USP5", "result": 0.581}, {"measurement": "log2 ratio of Biotin-Ahx-Ub-VS probe labelling", "setting": "USP54", "result": -0.355}, {"measurement": "log2 ratio of Biotin-Ahx-Ub-VS probe labelling", "setting": "USP7", "result": "-2.11 (active)"}, {"measurement": "log2 ratio of Biotin-Ahx-Ub-VS probe labelling", "setting": "USP8", "result": 0.279}]}]}
